Pol kappa inh: inhibitors of human DNA polymerase kappa; Q9UBT6; purified Pol kappa, fluorescent DNA synthesis assay, 10 min; Potency, µM (doses to about 107 µM), inactives show at the top dose activity, negative = inhibition, hits mostly inhibitors; 400,000 tested, 0.53% active; AID 588579; also: % is scaled to controls: 0 for no effect and ±100 for the full control effect
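Fluorescent qHTS in 1536-well format: enzyme (10 nM) and compound sat 15 min at room temperature before 50 nM substrate (final) was added. Signal taken at 0 and 10 min; no-enzyme buffer wells were negative controls.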
GLS inhibitor: glutaminase GLS (human) inhibition; GLS enzymatic activity, qHTS titration; Potency, µM (series often up to 45.5 µM), for inactives: at the top dose activity change, negative = inhibition, hits mostly inhibitors; 410,000 tested, 0.21% active; AID 624170; also: % is scaled to controls: 0 for no effect and ±100 for the full control effect
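hKGA in 45 mM KH2PO4 (pH 8.2), 0.02% Tween-20 with compound, then 1mM L-Glutamine (stock as added) plus glutamate oxidase/HRP/Amplex red coupling mix. Fluorescence read initially and after 30 min at RT; signal change reflects glutamate formation.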
APE1 inh-1: inhibitors of human APE1 endonuclease; Potency, µM (series often up to 65.8 µM), inactives show at the highest dose activity change, negative = inhibition, most hits filed as inhibitors; AID 2517; 350,000 tested, 0.35% active; recombinant APE1, TAMRA/BHQ-2 abasic DNA cleavage fluorescence;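 also: plate controls were vehicle for no effect and reference inhibitor for full effect; nearly all actives have a fitted effect of over 55% in size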
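Measures dequenching upon AP-site incision of a 5'-TAMRA/3'-BHQ-2 THF-containing duplex, 50 nM; human APE1 0.75 nM after 15 min room-temperature exposure to compound; kinetic three-point read at one-minute spacing.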
Pol eta inh: DNA polymerase eta (human) inhibition | Q9Y253 | AID 588591 | Potency, µM (titrated, usually from 114 µM), inactives show at the top dose activity change, negative = inhibition, usual class: inhibitors | recombinant Pol eta, fluorescent DNA replication assay | 390,000 tested, 1.2% active; also: % is scaled to controls: 0 for no effect and ±100 for the full control effect
Target sequence (Q9Y253 whole entry, looked up): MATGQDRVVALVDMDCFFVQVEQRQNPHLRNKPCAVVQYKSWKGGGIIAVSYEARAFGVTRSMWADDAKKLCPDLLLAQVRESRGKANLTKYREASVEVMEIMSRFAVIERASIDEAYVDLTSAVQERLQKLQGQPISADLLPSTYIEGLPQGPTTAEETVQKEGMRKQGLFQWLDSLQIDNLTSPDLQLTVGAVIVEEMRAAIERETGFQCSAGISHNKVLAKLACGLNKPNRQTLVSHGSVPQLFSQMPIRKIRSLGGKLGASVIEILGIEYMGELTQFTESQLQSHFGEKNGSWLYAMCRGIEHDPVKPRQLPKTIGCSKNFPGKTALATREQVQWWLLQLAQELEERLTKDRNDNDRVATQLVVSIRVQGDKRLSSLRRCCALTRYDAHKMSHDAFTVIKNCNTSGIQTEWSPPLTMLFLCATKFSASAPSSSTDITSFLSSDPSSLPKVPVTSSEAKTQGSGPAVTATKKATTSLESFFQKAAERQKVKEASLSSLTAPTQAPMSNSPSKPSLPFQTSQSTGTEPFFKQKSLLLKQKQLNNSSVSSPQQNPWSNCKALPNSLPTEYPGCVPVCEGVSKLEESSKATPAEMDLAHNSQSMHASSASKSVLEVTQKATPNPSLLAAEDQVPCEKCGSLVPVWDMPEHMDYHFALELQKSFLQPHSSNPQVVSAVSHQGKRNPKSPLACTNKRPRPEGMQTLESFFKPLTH
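Pol eta (10 nM) was preincubated with compounds for 15 min at room temperature, after which fluorescent replication substrate (50 nM final) was added to start the reaction. Fluorescence was read kinetically at 0 and 10 min.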
POLI inh: DNA polymerase iota (human) inhibition; Q9UNA4; Pol iota fluorescent replication assay, 10 min; Potency, µM (doses to about 115 µM), for the others: at the highest dose activity, negative = inhibition, usual class: inhibitors; 390,000 tested, 1% active; AID 588590
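Fluorescent replication assay read twice, at 0 min and 10 min after adding 50 nM (final) substrate. Enzyme (10 nM) and compounds were first incubated 15 min at room temperature; enzyme-free buffer wells were negative controls.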
Pol beta inh: DNA polymerase beta (human) inhibition | Pol beta primer extension/strand displacement, fluorescence kinetic | AID 485314 | P06746 | 340,000 tested, 1.3% active | Potency, µM (series often up to 114 µM), for inactives: at the highest dose activity change, negative = inhibition, hits mostly inhibitors; also: % is scaled to controls: 0 for no effect and ±100 for the full control effect
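Homogeneous kinetic assay of primer extension and strand displacement by 10 nM Pol beta, preincubated 15 min at room temperature with compound before 50 nM substrate (final) was added. Read at 0 and 10 min; four-parameter Hill fit.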
DNA dye displace: counter-screen for APE1 inhibitors: DNA dye displacement; shares compounds with APE1 inh-1; DNA fluorescent dye displacement counterscreen, fluorescence; Potency, µM (doses to about 28.5 µM), for inactives: top-dose activity change, negative = inhibition, hits mostly inhibitors; 480 tested, 7% active;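 also: loss of thiazole orange fluorescence as the dye is displaced from duplex DNA; 0% = ThO with dsDNA and no compound and -100% = ThO without dsDNA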
EndoIV counter: blocks E. coli endonuclease IV DNA cleavage | AID 2565 | Potency, µM (top dose mostly 27.1 µM), inactives show top-dose activity change, negative = inhibition, usual class: inhibitors | shares compounds with APE1 inh-1 | 560 tested, 4% active | E. coli Endo IV, fluorogenic AP-site DNA cleavage;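 also: plate controls were uninhibited enzyme wells for no effect and no enzyme buffer wells for full effect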
APE1 inh-2: confirmation of inhibitors of human APE1 endonuclease. shares compounds with APE1 inh-1. purified APE1, fluorogenic abasic-site DNA cleavage. Potency, µM (series often up to 57.1 µM), inactives show top-dose activity change, negative = inhibition, hits mostly inhibitors. 750 tested, 44% active. AID 2572; also: % is scaled to controls: 0 for no effect and ±100 for the full control effect; nearly all actives have a fitted effect of over 30% in size
APE1 FP inh: APE1 (human) DNA binding inhibition, fluorescence polarization; shares compounds with APE1 inh-1; 480 tested, 7% active; Potency, µM (doses to about 28.5 µM), for the others: at the highest dose activity, negative = inhibition, usual class: inhibitors; APE1 binding to TAMRA-labelled double-stranded DNA, fluorescence polarization displacement; also: % is scaled to controls: 0 for no effect and ±100 for the full control effect
* marks the source's active call; other numbers are inactive results; ? = inconclusive; / = not tested or not shown; ! = not confirmed by another sample; [ ] = remark or other dose. In the library only some 2.4% were active in any assay of this set; here they are far more common. Calls follow the shape of the dose curve; as a rule, active = well fitted curve in the direction sought with a large enough effect; inconclusive = small, poorly fitted or top-dose-only effect, or another doubt; inactive = no such curve, though single readings can be large; an effect the other way counts as inactive or inconclusive. Potency is read from the fitted curve at half-maximal effect.

SMILES | Pol kappa inh | GLS inhibitor | APE1 inh-1 | Pol eta inh | POLI inh | Pol beta inh | DNA dye displace | EndoIV counter | APE1 inh-2 | APE1 FP inh
COc1ccc(OC)c(NC(=O)CN(c2ccc(OC)c(Cl)c2)S(C)(=O)=O)c1 | -8% | -3% | -4% | -10% | -9% | 4% | / | / | / | /
CN=c1scc(-c2ccccc2F)n1/N=C/c1ccc[nH]1 | -19% | 7% | 35µM* | -4% | 13% | 2% | 17% | 6% | ? | -34%
COc1ccc(NC(=O)CSc2oc(-c3ccco3)nc2S(=O)(=O)c2ccc(C)cc2)c(OC)c1 | -2% | -2% | / | -9% | -25% | 13% | / | / | / | /
O=C(O)C1Cc2ccccc2-c2ccccc2C1 | 11% | -7% | 64% | -12% | -25% | -2% | / | / | / | /
O=C(CC1(O)C(=O)N(CCc2ccccc2)c2ccccc21)c1ccco1 (stereo unspecified) | -8% | -6% | -3% | ? | -12% | 9% | / | / | / | /
COc1ccc(CC(=O)NC(C)c2nnc(SCC(=O)Nc3ccccc3)n2C)cc1 (stereo unspecified) | 5% | -7% | -1% | 1% | 9% | 2% | / | / | / | /
COc1ccc(/C(C)=N/Nc2ccccc2Cl)c(O)c1 | 1% | -5% | ? | -14% | -10% | ? | / | / | ? | /
O=C(Nc1ccc(Br)cc1)c1cnc[nH]1 | 6% | 0% | 1% | -14% | 27% | 5% | / | / | / | /
COc1c(O)cc2c(c1O)C(=O)CC(c1ccccc1)O2 (stereo unspecified) | / | / | 25µM* | / | / | 49% | -3% | 2% | -11%[24.4 µM] | 0%
Clc1ccc(-c2noc(-c3cccnc3N3CCN(c4ccccc4)CC3)n2)cc1 | 1% | -4% | / | -20% | 42% | 14% | / | / | / | /
O=C1CNC(=O)/C1=C/c1ccc(O)cc1 | -19% | 38% | 0.89µM* | 1% | ? | 35% | 1% | -1% | ? | 11%
Cc1cc(NC(=O)CS(=O)CC(=O)Nc2c(C)cccc2C)ccc1-n1cnnn1 (stereo unspecified) | 0% | 8% | 1% | -8% | -1% | 49% | / | / | / | /
COc1ccc(N=C2NC(=O)/C(=C\c3ccco3)S2)cc1 | ? | 46% | 7.9µM* | ? | 40µM* | 20µM* | -12% | 10% | 13µM* | -5%
O=C(COC(=O)c1cccnc1Cl)NCc1ccco1 | -42% | 6% | ? | ? | ? | 16µM* | / | / | ? | /
COc1cccc(NC(=O)c2cc3cccc(OC)c3o/c2=N\O)c1 | / | / | 20% | / | / | 6% | / | / | / | /
O=C(NCc1cc([N+](=O)[O-])ccc1O)c1cccnc1Sc1ccccc1 | 2% | 1% | -12% | -7% | 28% | 4% | / | / | / | /
CC(=O)C1=C(O)C(=O)N(Cc2ccccc2)C1c1ccco1 (stereo unspecified) | -21% | -8% | 1µM* | 45µM* | ? | ? | -5% | 5% | ? | 0%
COc1ccc(C(=O)c2ccc(CC#N)s2)cc1 | -17% | 0% | 1% | ? | 15% | ? | / | / | -25% | /
O=c1c2ccccc2nc(COc2ccccc2)n1/N=C/c1ccc(O)c(O)c1 | ? | 23% | ? | 32µM* | ? | ? | ? | 51% | ? | 7%
CCOc1ccc(-c2ccc(/C=C3/C(=N)N4C=CSC4=NC3=O)o2)c([N+](=O)[O-])c1 | -8% | 4% | -2% | ? | -1% | 0% | / | / | / | /
CC1(C)C(=O)OC(c2ccco2)C(C)(C)C1=O (stereo unspecified) | -10% | 2% | -5% | 4% | ? | 28% | / | / | / | /
Cc1ccccc1-c1ccc2ncnc(NCc3cccs3)c2c1 | 22µM* | / | 7.1µM* | / | / | / | ? | -96%[57.1 µM] | 14µM* | 46%[57.1 µM]
Cc1ccc[n+](CC(=O)Nc2c(Cl)cc(Cl)cc2Cl)c1 | -2% | 43% | ? | -3% | 141% | 21% | / | / | / | /
Cc1ncc(CO)c(/C=N/NC(=O)c2cc(O)c(O)c(O)c2)c1O | / | / | 4µM* | / | / | 0.32µM* | -10% | 156% | ? | 5%
O=C(OC1Cc2c(O)cc(O)cc2OC1c1cc(O)c(O)c(O)c1-c1c(C2Oc3cc(O)cc(O)c3CC2OC(=O)c2cc(O)c(O)c(O)c2)cc(O)c(O)c1O)c1cc(O)c(O)c(O)c1 (stereo unspecified) | 0.5µM* | / | 0.13µM* | / | / | / | / | 28µM* | 0.32µM* | /
SMILES | Pol kappa inh | GLS inhibitor | APE1 inh-1 | Pol eta inh | POLI inh | Pol beta inh | DNA dye displace | EndoIV counter | APE1 inh-2 | APE1 FP inh
CC(=O)N1CCc2c(sc3c2c(=O)n(Cc2ccccc2)c(=O)n3Cc2cc(C)ccc2C)C1 | -15% | -15% | / | -18% | 11% | 20% | / | / | / | /
CCCCNC(=O)C1Cc2cc(S(=O)(=O)N3CCCC3)ccc2N1C(C)=O (stereo unspecified) | -11% | 0% | 8% | -18% | 24% | 1% | / | / | / | /
Cc1ccc2oc(=O)n(CC(=O)OC(C)C)c2c1 | -3% | 2% | ? | -14% | 4% | -13% | -11% | -4% | -8%[24.4 µM] | ?
Oc1cc(O)c2c(c1)O[C@H](c1ccc(O)c(O)c1)[C@H](O)C2 | 89µM*! | 3% | -9% | -6% | 89µM* | 3% | 2% | 137% | -6%[24.4 µM] | ?
CC(C)CNC1=CC(=O)CC(c2ccco2)C1 (stereo unspecified) | ? | -22% | 6.3µM* | ? | 28µM* | 28µM* | 1% | 10% | -11%[24.4 µM] | -17%
COc1ccc(-c2cc(=O)c3c(O)cc(O[C@@H]4OC(COC5OC(C)C(O)C(O)[C@@H]5O)C(O)C(O)C4O)cc3o2)cc1 (stereo partly specified) | -11%[60.1 µM] | / | 4% | / | / | / | / | / | / | /
O=C1CCCc2oc3ccc(NS(=O)(=O)c4cccc5cccnc45)cc3c21 | -16% | ? | ? | 89µM* | ? | -18% | / | / | ? | /

High-throughput results from PubChem.
